# Assay results published in PubChem BioAssay (NCATS).
# Records with an inconclusive call do not appear. The source made the active and inactive calls. Calls follow the shape of the dose curve; as a rule, active = well fitted inhibition curve with a large enough effect; inconclusive = small, poorly fitted or top-dose-only effect; inactive = flat fitted curve, though single readings scatter. *1 amine or outer side, *2 acyl side, *3 side chain or, on linkers, in order; H or OH if unused. Where a SMILES comes first, the peptide text is derived from it. [ ]: non-standard residue; d: D form. X4 = CC(C)=CCc1cc(C(O)C(N[*:1])C(=O)[*:2])ccc1O
# Test: P-glycoprotein substrates identified in KB-8-5-11 adenocarcinoma cell line, qHTS therapeutic library screen (AID 1346987); also: nearly all actives have a fitted effect of over 65% in size
# Settings: KB-8-5-11 (P-gp overexpressing) viability, CellTiter-Glo, 72 h; series mostly up to 44.5 µM; activity change, negative = cytotoxicity: at the top concentration
# In short: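 Compounds are pinned in dose-response onto KB-8-5-11 cells (500 cells/well, colchicine-free medium) and left 72 h at 37 degree C. CellTiter-Glo luminescence then yields AC50 values.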
# % is scaled to controls: 0 for no effect and ±100 for the full control effect; potency is read from the fitted curve at half-maximal effect.
SMILES,outcome,Potency,"activity change, negative = cytotoxicity"
Cc1cc(O)cc(O[C@@H]2O[C@H](CO)[C@@H](O)[C@H](O)[C@H]2O)c1,inactive,,
C=C1C(=O)O[C@H](CCC)[C@H]1C(=O)O,inactive,,
COc1cc(C(=O)NC2CCN(C)CC2)c(F)cc1Nc1ncc2c(n1)N(C1CCCC1)CC(F)(F)C(=O)N2C,,51.7 nM (active),
O=C(O)C1CN(Cc2ccc(-c3nc4cc(Cc5ccccc5F)ccc4s3)c(F)c2)C1,,,0.617% [at 9.29 µM] (inactive)
C[C@H]1[C@H](O)O[C@@H]2O[C@@]3(C)CC[C@H]4[C@H](C)CC[C@@H]1[C@@]24OO3,,11600 nM (active),
COC1CC(O[C@H]2CC[C@@]3(C)C(CCC4C3[C@H](OC(C)=O)[C@@H](OC(=O)/C=C/c3ccccc3)[C@]3(C)C(C(C)=O)CC[C@]43O)C2)OC(C)C1OC1CC(OC)C(OC2CC(OC)C(OC3OC(C)C(OC4OC(CO)C(O)C(O)C4O)C(OC)C3O)C(C)O2)C(C)O1 (some centres undefined),,,-0.0477% [at 9.29 µM] (inactive)
C/C=C(\C)C(=O)O[C@H]1[C@@H](O[C@]2(COC(=O)CC(C)C)O[C@H](COC(=O)C(C)CC)[C@@H](OC(C)=O)[C@@H]2O)O[C@H](COC(C)=O)[C@@H](O)[C@@H]1O (some centres undefined),,,-6.72% [at 17.3 µM] (inactive)
C=C1CCC2C(C)(COC(C)=O)CCCC2(C)C1CCC(C)CC(=O)O (centres undefined),,,7.67% (inactive)
COc1cc(Br)c(S(=O)(=O)Nc2ccc(C(F)(F)F)c(O[C@@H]3CCN(C)C3)c2)cc1OC,,,-25.2% (inactive)
C=C[C@H]1[C@H](O[C@@H]2O[C@H](CO)[C@@H](O)[C@H](O)[C@H]2O)OC=C(C(=O)OC)[C@H]1C/C=C(/C=O)[C@@H]1C(C(=O)OC)=CO[C@@H](O[C@@H]2O[C@H](CO)[C@@H](O)[C@H](O)[C@H]2O)[C@@H]1C=C,inactive [at 17.3 µM],,
CC1=CCC2C(C)(C)CCC[C@]2(C)[C@@]12CC[C@](C)(CC(=O)O)O2 (some centres undefined),,,-8.53% (inactive)
COC(=O)CC(O)C1OC(c2ccccc2)C(O)C1O (centres undefined),inactive,,
C=CC1(C)C=C2C(=O)OC(=O)C3=C(CCCC3(C)C)C2(O)CC1 (centres undefined),inactive,,
Fc1ccc2nc(CCC#Cc3ccccn3)cn2c1,,,-17.2% (inactive)
CC(=O)NC[C@H]1CN(c2ccc(N3CCN(C(=O)CO)CC3)c(F)c2)C(=O)O1,,,-12.9% (inactive)
CC(=O)c1ccc(O[C@@H]2O[C@H](CO)[C@@H](O)[C@H](O)[C@H]2O)cc1,,,2.66% (inactive)
Nc1nc2c(ncn2[C@@H]2O[C@H](CO)[C@@H](O)[C@H]2O)c(=O)[nH]1,inactive,,
CC(C)=CCc1cc(C(O)C2NC(=O)CNC(=O)C(Cc3c[nH]c4ccccc34)NC(=O)C3CCCN3C(=O)CNC(=O)C(C(C)C)NC(=O)CNC2=O)ccc1O (centres undefined) (cyclo(G[X4]GVGPW); configuration not given here),,,-0.495% [at 9.29 µM] (inactive)
C[C@H]1CC[C@@]2(OC1)O[C@H]1CC3C4CC[C@H]5C[C@@H](O)[C@H](O)C[C@]5(C)C4=CC(=O)[C@]3(C)[C@H]1[C@@H]2C (some centres undefined),,,-14.6% [at 17.3 µM] (inactive)
CCN1CCN(Cc2ccc(Nc3ncc(F)c(-c4cc(F)c5nc(C)n(C(C)C)c5c4)n3)nc2)CC1,,4110 nM (active),

SMILES,outcome,Potency,"activity change, negative = cytotoxicity"
O=C1NC(=O)C(c2cn3c4c(cccc24)CCC3)C1c1c[nH]c2ccccc12 (centres undefined),,1300 nM (active),
C[S+](CC[C@H](N)C(=O)[O-])C[C@H]1O[C@@H](n2cnc3c(N)ncnc32)[C@H](O)[C@@H]1O (some centres undefined),,,2.97% (inactive)
C[C@@H]1O[C@@H](O[C@@H]2[C@@H](O)[C@@H](O[C@]3(CO)O[C@H](CO)[C@@H](O)[C@@H]3OC(=O)/C=C/c3ccc(O)cc3)O[C@H](CO)[C@H]2OC(=O)/C=C/c2ccc(O)cc2)[C@H](O)[C@H](O)[C@H]1O[C@@H]1O[C@@H](C)[C@H](O[C@@H]2OC[C@](O)(CO)[C@H]2O)[C@@H](O)[C@H]1O,,,9.01% [at 9.29 µM] (inactive)
CCNCc1nc2c(N)nc3ccccc3c2n1CC(C)(C)O,,,7.86% (inactive)
Cc1ccc(S(=O)(=O)Cc2nc(-c3ccc(C(=O)NCc4cccnc4)cc3)oc2C)cc1,,58 nM (active),
Nc1nc(-n2cc(C(=O)O)c(=O)c3cc(F)c(N4CC(O)C4)c(Cl)c32)c(F)cc1F,,,-8.8% (inactive)
C[C@H](C/C=C/C(C)(C)O)[C@H]1CC[C@@]2(C)[C@@H]3[C@@H](O[C@@H]4O[C@H](CO)[C@@H](O)[C@H](O)[C@H]4O)C=C4C(CC[C@H](O)C4(C)C)[C@]3(C=O)CC[C@]12C (some centres undefined),,,9.56% [at 17.3 µM] (inactive)
Nc1ncnc2c1nc(N)n2[C@@H]1O[C@H](CO)[C@@H](O)[C@H]1O,,1160 nM (active),
COC(=O)C[C@H]1[C@]2(C)C3=C(C)[C@H](c4ccoc4)C[C@H]3O[C@@H]2[C@H](OC(C)=O)C2[C@](C)(C(=O)OC)C=CC(=O)[C@@]21C (some centres undefined),,,-13.2% [at 17.3 µM] (inactive)
C=C(C(=O)O)C1CCC2(C)CCC(O)C(C)(O)C2C1 (centres undefined),,,-8.05% (inactive)
Cn1c(=O)cc(N2CCCC(N)C2)n(Cc2cc(F)ccc2C#N)c1=O (centres undefined),,,3.03% (inactive)
CC(=O)O[C@@H]1[C@H](O)[C@@H](O[C@@H]2O[C@@H](C)[C@H](O[C@@H]3OC[C@@H](O)[C@H](O[C@@H]4OC[C@@H](O)[C@H](O)[C@H]4O)[C@H]3O)[C@@H](O[C@@H]3O[C@H](CO)[C@@H](O)[C@H](O)[C@H]3O)[C@H]2O)[C@H](OC(=O)[C@]23CCC(C)(C)C[C@H]2C2=CCC4[C@@]5(C)CC[C@H](O[C@@H]6O[C@H](C(=O)O)[C@@H](O)[C@H](O[C@@H]7OC[C@@H](O)[C@H](O)[C@H]7O)[C@H]6O[C@@H]6O[C@H](CO)[C@H](O)[C@H](O)[C@H]6O)[C@@](C)(C=O)C5CC[C@@]4(C)[C@]2(C)CC3)O[C@@H]1C (some centres undefined),,,9.26% [at 5.11 µM] (inactive)
CC1(C)CCCC2(C)C1CC=C1C(=O)OC(O)C12O (centres undefined),,,1.31% (inactive)
C=C[C@H]1[C@H](O[C@@H]2O[C@H](CO)[C@@H](O)[C@H](O)[C@H]2O)OC=C(C(=O)OC)[C@H]1CC(=O)O,,,4.6% (inactive)
O=C(c1cn(Cc2cncn2Cc2ccc(Br)cc2)cc1-c1cccc2ccccc12)N1CCOCC1,,4110 nM (active),
CC1(C)CC(=O)C2=C(C1)NC(=S)NC2c1cccc(O)c1 (centres undefined),,5800 nM (active),
CC/C=C\CCO[C@@H]1O[C@H](CO)[C@@H](O)[C@H](O)[C@H]1O,,,8.95% (inactive)
C=C[C@]1(C)C[C@H](O)[C@@H]2[C@H](OC(=O)[C@@H]2C)C1/C(C)=C/O[C@@H]1O[C@H](CO)[C@@H](O)[C@H](O)[C@H]1O (some centres undefined),inactive [at 17.3 µM],,
CC1=CC2/C=C(\C)CC[C@@H](O)[C@@H](O)[C@@H]3O[C@@H]3C(=O)[C@]23C(=O)N[C@@H](CC(C)C)[C@@H]3[C@@H]1C (some centres undefined),,,-5.48% [at 17.3 µM] (inactive)
